The record followed here is PubChem BioAssay (Tox21).

Experiment [1] can be described thus: qHTS assay to identify small molecule antagonists of the thyroid receptor (TR) signaling pathway - cell viability counter screen (AID 743064). Also: nearly all actives have a fitted effect of over 50% in size. Also: potency is read from the fitted curve at half-maximal effect. The method in brief:
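GH3.TRE-Luc cells, 4 h pre-plating; cpd + T3 1 nM final; 37 °C 23.5 h; CellTiter-Fluor 30 min; fluorescence read.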
For orientation: Quantitative high-throughput screening tests each substance at several concentrations.

Experiment [2] can be described thus: qHTS assay to identify small molecule antagonists of the thyroid receptor (TR) signaling pathway (AID 743065). Also: nearly all actives have a fitted effect of over 55% in size. Also: potency is read from the fitted curve at half-maximal effect. The method in brief: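 Antagonism measured as loss of luciferase signal in GH3 cells stably carrying a TRE-luciferase reporter, co-treated with compound and T3 (1 nM final) for 23.5 h at 37 C. Viability was read in the same well by CellTiter-Fluor.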

For experiment [3], the system named is thyroid hormone receptor (rat, GH3 cells). Description: qHTS assay to identify small molecule agonists of the thyroid receptor (TR) signaling pathway (AID 743066; calls by dose curve).
Experiment [4] has as its target Estrogen receptor (Homo sapiens) (UniProt P03372). Description: qHTS assay to identify small molecule antagonists of the estrogen receptor alpha (ER-alpha) signaling pathway (AID 743069; active = well fitted curve in the direction sought with a large enough effect in the signal ratio in the repeat runs, not every such curve was filed as active; the % refers to the signal ratio). The method in brief: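 Fluorescence intensity from a beta-lactamase FRET substrate served as the read-out. Cells: HEK293 with stably integrated ER-alpha-UAS-bla reporter. Agonist 17beta-estradiol was co-added with compounds; incubation 18 hr at 37C, substrate 2 hr at room temperature.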

The nature of experiment [5]: qHTS assay to identify small molecule antagonists of the estrogen receptor alpha (ER-alpha) signaling pathway - cell viability counter screen (AID 743074; calls by dose curve; also: nearly all actives have a fitted effect of over 45% in size).
Experiment [6] addresses Estrogen receptor (Homo sapiens) (UniProt P03372). As to the kind of experiment: qHTS assay to identify small molecule agonists of the estrogen receptor alpha (ER-alpha) signaling pathway (AID 743075; calls by dose curve).
For experiment [7] the target is unchanged. As to the kind of experiment: qHTS assay to identify small molecule agonists of the estrogen receptor alpha (ER-alpha) signaling pathway using the BG1 cell line (AID 743079). Also: nearly all actives have a fitted effect of over 20% in size. Also: potency is read from the fitted curve at half-maximal effect. The note with it: BG1Luc4E2 cells, ERE-luciferase agonist, 22 h; activation: at 70.3 µM (top of the series).
Experiment [8] is described as follows: qHTS assay to identify small molecule antagonists of the estrogen receptor alpha (ER-alpha) signaling pathway using the BG1 cell line (AID 743080; calls by dose curve;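 also: BG1 cells stimulated with 17beta-estradiol alongside compound; nearly all actives have a fitted effect of over 25% in size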). The method in brief:
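Quantitative HTS on the Tox21 10K library: BG1 cells with endogenous ER-alpha and ERE-luciferase reporter, 17beta-estradiol stimulation, 21.5 h compound exposure, luminescence endpoint with parallel fluorescence cytotoxicity counter-read.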

The nature of experiment [9]: qHTS assay to identify small molecule antagonists of the estrogen receptor alpha (ER-alpha) signaling pathway using the BG1 cell line - cell viability counter screen (AID 743081).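 Also: compound given together with 17beta-estradiol as the ER stimulus; nearly all actives have a fitted effect of over 45% in size.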 Also: potency is read from the fitted curve at half-maximal effect.
Experiment [10] deals with Aromatase (Homo sapiens) (UniProt P11511). Description: qHTS assay to identify aromatase inhibitors (AID 743083). Also: nearly all actives have a fitted effect of over 55% in size.
Aromatase (Homo sapiens), sequence (P11511 whole entry, looked up): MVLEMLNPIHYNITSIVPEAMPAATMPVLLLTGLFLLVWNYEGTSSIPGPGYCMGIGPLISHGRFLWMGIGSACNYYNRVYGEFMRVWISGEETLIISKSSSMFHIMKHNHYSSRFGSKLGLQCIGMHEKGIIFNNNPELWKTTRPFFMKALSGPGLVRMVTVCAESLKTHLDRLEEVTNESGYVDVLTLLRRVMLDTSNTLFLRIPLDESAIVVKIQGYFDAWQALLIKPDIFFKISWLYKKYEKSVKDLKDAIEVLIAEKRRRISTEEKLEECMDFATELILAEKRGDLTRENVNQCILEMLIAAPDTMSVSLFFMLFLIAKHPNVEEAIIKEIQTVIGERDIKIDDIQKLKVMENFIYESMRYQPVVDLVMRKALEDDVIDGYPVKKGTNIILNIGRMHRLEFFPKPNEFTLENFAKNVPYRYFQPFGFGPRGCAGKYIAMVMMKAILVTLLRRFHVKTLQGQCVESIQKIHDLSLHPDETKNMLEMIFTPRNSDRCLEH

Results filed as inconclusive are left out. Active and inactive are the calls of the source. Unless noted, calls follow the shape of the dose curve; as a rule, active = well fitted curve in the direction sought with a large enough effect in the repeat runs; inconclusive = weak or mixed curves; inactive = no such curve, though single readings can be large; an effect the other way counts as inactive or inconclusive. Positions of bridges follow the written chain, without caps; N, C: chain ends. Non-standard residues stand in square brackets, D forms with d. Residues, ends and D or L forms follow the SMILES beside them. Orn = NCCC[C@H](N)C(=O)O; Mpa = O=C(O)CCS

Estrogen receptor (Homo sapiens), sequence (P03372 whole entry, looked up): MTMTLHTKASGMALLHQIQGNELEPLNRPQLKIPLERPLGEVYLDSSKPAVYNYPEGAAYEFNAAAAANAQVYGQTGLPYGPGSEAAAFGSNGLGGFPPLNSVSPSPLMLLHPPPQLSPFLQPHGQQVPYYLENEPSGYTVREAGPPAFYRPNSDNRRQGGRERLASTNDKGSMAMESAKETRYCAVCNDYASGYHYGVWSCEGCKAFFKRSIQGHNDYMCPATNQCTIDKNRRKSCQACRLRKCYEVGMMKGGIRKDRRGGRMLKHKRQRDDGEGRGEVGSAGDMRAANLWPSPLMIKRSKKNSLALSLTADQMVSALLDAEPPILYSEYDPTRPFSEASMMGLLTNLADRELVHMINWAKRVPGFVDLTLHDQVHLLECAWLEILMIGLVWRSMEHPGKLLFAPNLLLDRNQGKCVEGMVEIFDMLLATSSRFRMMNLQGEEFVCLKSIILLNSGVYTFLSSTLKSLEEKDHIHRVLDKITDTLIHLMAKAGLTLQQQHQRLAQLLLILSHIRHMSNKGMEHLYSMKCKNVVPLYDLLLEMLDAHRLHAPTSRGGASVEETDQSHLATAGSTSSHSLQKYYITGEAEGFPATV

Consider `C=CCSSSCC=C`, for which the Potency entry in [1], in experiment [2], in experiment [3], in experiment [4], in experiment [5] and in experiment [6] was “inactive” each time. Moreover, the Potency entry in experiment [8], in experiment [9] and in experiment [10] was “inactive” throughout. The Potency in [7] was 29.8 µM (active).

Consider `CN(C)CC/C=C1/c2ccccc2CSc2ccccc21`, for which the Potency is 4.52 µM (active) in [1] and 9.02 µM (active) in [2]. Besides, the Potency entry in experiment [3], in experiment [4], in experiment [5], in experiment [6], in experiment [7] and in [8] was “inactive” each time. The Potency result in [9] and in experiment [10] was “inactive” each time.

As to `O=C1O[C@H]2[C@H](O)[C@@H]1OC(O)[C@H]2O` (some centres undefined), the Potency result in experiment [1], in experiment [2], in [3], in experiment [4], in experiment [5] and in experiment [6] was “inactive” each time. In addition, the Potency entry in experiment [8], in experiment [9] and in experiment [10] was “inactive” throughout. Moreover, the Potency in experiment [7] is 13.3 µM (active).

`O=C(O)c1ccc(NC(=O)[C@H](Cc2ccc(O)cc2)NC(=O)c2ccccc2)cc1`: the Potency entry in [1], in experiment [2], in experiment [3], in experiment [4], in experiment [5] and in [6] was “inactive” throughout. The Potency result in [7], in experiment [8], in [9] and in experiment [10] was “inactive” throughout.

Regarding `O=C(O)CO.[NH2-].[NH2-].[Pt+2]`, the Potency result in experiment [1], in experiment [2], in experiment [3], in [4], in experiment [5] and in experiment [6] was “inactive” each time. Moreover, the Potency entry in experiment [7], in [8], in [9] and in [10] was “inactive” each time.

As for `COc1ccc(C2(C#N)CCC(C(=O)O)CC2)cc1OC1CCCC1` (centres undefined), the Potency result in experiment [1], in [2], in [3], in experiment [4], in experiment [5] and in experiment [6] was “inactive” in each case. In addition, the Potency entry in [8], in [9] and in experiment [10] was “inactive” each time. Further, the Potency in [7] was 29.8 µM (active).

With `COCC1=C(C(=O)OC(C)OC(=O)OC(C)C)N2C(=O)[C@@H](NC(=O)/C(=N\OC)c3csc(N)n3)[C@H]2SC1` (some centres undefined), the Potency entry in [1], in experiment [2], in experiment [3], in experiment [4], in experiment [5] and in experiment [6] was “inactive” throughout. Also, the Potency entry in experiment [7], in experiment [8], in experiment [9] and in experiment [10] was “inactive” each time.

Take `CCC(C)[C@@H](N)C(=O)O` (some centres undefined): the Potency entry in experiment [1], in [2], in experiment [3], in experiment [4], in [5] and in experiment [6] was “inactive” in each case. For the same compound, the Potency entry in experiment [7], in [8], in experiment [9] and in experiment [10] was “inactive” throughout.

Turning to `C=C[C@]1(C)C[C@@H](OC(=O)CSCCN(CC)CC)[C@]2(C)[C@H](C)CC[C@]3(CCC(=O)[C@H]32)[C@@H](C)[C@@H]1O`, the Potency in experiment [1] was 10.6 µM (active); in experiment [2], 23.7 µM (active); in experiment [9] it was 10.6 µM (active). The Potency entry in experiment [3], in experiment [4], in experiment [5], in [6], in experiment [7] and in experiment [8] was “inactive” in each case. In addition, in experiment [10], the Potency entry is “inactive”.

As to `CC[C@H](CC[C@@H](C)[C@H]1CC[C@H]2[C@@H]3CC=C4C[C@@H](O)CC[C@]4(C)[C@H]3CC[C@]12C)C(C)C`, the Potency result in [1], in experiment [2], in experiment [3], in experiment [4], in experiment [5] and in experiment [6] was “inactive” in each case. The Potency entry in experiment [7], in [8], in experiment [9] and in [10] was “inactive” in each case.

`CC#CCC(C)[C@H](O)/C=C/[C@@H]1[C@H]2C/C(=C/CCCC(=O)O)C[C@H]2C[C@H]1O` (some centres undefined): the Potency result in experiment [1], in experiment [2], in [3], in experiment [4], in experiment [5] and in experiment [6] was “inactive” throughout. Further, the Potency result in experiment [8] and in [10] was “inactive” each time. Further, the Potency in experiment [7] was 29.8 µM (active).

Consider `CCOc1ccc(C[C@H]2NC(=O)CCSSC[C@@H](C(=O)N3CCC[C@H]3C(=O)N[C@@H](CCCN)C(=O)NCC(N)=O)NC(=O)[C@H](CC(N)=O)NC(=O)[C@H]([C@@H](C)O)NC(=O)[C@H]([C@@H](C)CC)NC2=O)cc1` ([Mpa][dY](Et)ITNCP[Orn]G-NH2; disulfide 1-6), for which the Potency entry in experiment [1], in experiment [2], in [3], in experiment [4], in [5] and in experiment [6] was “inactive” throughout. Besides, the Potency entry in experiment [7], in experiment [8], in [9] and in experiment [10] was “inactive” each time.

Turning to `CC(=O)N=c1sc(S(N)(=O)=O)nn1C`, the Potency entry in experiment [1], in [2], in experiment [3], in [4], in [5] and in [6] was “inactive” throughout. The Potency result in experiment [7], in experiment [8], in [9] and in experiment [10] was “inactive” each time.

In the case of `CN1CCN(C(c2ccccc2)c2ccc(Cl)cc2)CC1` (centres undefined), the figures for the Potency in experiment [1] and in experiment [2] were 5.69 µM (active) and 10.1 µM (active), respectively. The Potency result in [3], in [4], in experiment [5], in [6], in [7] and in experiment [8] was “inactive” each time. The Potency entry in experiment [9] and in experiment [10] was “inactive” each time.

With `O=C1NCCN1c1ncc([N+](=O)[O-])s1`, the Potency entry in [1], in experiment [2], in experiment [3], in [4], in experiment [5] and in experiment [6] was “inactive” throughout. Further, the Potency entry in [7], in experiment [8], in experiment [9] and in experiment [10] was “inactive” throughout.

Regarding `Cc1nc(NS(=O)(=O)c2ccc(N)cc2)nc(C)c1Br`, the Potency entry in [1], in [2], in experiment [3], in experiment [4], in [5] and in experiment [6] was “inactive” in each case. Moreover, the Potency result in experiment [7], in [8], in [9] and in [10] was “inactive” throughout.

`Cn1nnnc1SCC1=C(C(=O)O)N2C(=O)[C@@H](NC(=O)[C@H](OC=O)c3ccccc3)[C@H]2SC1`: the Potency entry in experiment [1], in experiment [2], in experiment [3], in experiment [4], in [5] and in experiment [6] was “inactive” each time. Further, the Potency result in [7], in experiment [8], in experiment [9] and in [10] was “inactive” in each case.

With `O=P(O)(O)OC(CO)CO`, the Potency result in experiment [1], in [2], in experiment [3], in [4], in experiment [5] and in [6] was “inactive” in each case. The Potency entry in experiment [7], in experiment [8], in [9] and in experiment [10] was “inactive” in each case.

Consider `O=C(NNCS(=O)(=O)O)c1ccncc1`, for which the Potency entry in [1], in experiment [2], in experiment [3], in experiment [4], in [5] and in experiment [6] was “inactive” in each case. The Potency entry in experiment [7], in experiment [8], in experiment [9] and in experiment [10] was “inactive” throughout.

`O=C(CCCCCCCCCCCCC1CCCC1)Nc1ccc(S(=O)(=O)c2ccc(NC(=O)CCCCCCCCCCCCC3CCCC3)cc2)cc1`: the Potency entry in experiment [1], in [2], in experiment [3], in [4], in experiment [5] and in [6] was “inactive” each time. The Potency entry in experiment [7], in experiment [8], in experiment [9] and in [10] was “inactive” in each case.
